Data reported in PubChem BioAssay AID504850 (National Center for Advancing Translational Sciences (NCATS), 2011).
The campaign covered roughly 2,300 compounds. About 1,200 (52%) were called active. Another 34% or so got no clear call; they are omitted. Calls come from the whole dose curve; as a rule, active = well fitted inhibition curve with a large enough effect; inconclusive = small, poorly fitted or top-dose-only effect, or effect the other way; inactive = no such curve, though single readings can be large or run the other way. The set was probably picked from earlier hits. The list shows a part of the results.

Experiment: Confirmation screen for delayed death inhibitors of the malarial parasite plastid, 48 hour incubation; note: nearly all actives have a fitted effect of over 65% in size
Conditions: P. falciparum-infected erythrocytes, luciferase growth; series mostly up to 28.7 µM; activity change, negative = inhibition: at the top concentration
How it was run: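 Single-generation (48 h, 37 C) exposure of integrated firefly luciferase-reporter P. falciparum in red cells, 0.1% parasitemia at 2% hematocrit, Albumax-supplemented RPMI. Falling luciferase signal marks parasite growth inhibition.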
% is set by controls: 0 for no effect and ±100 for the full control effect; potency is the fitted concentration of half-maximal effect.

| SMILES | Potency | activity change, negative = inhibition |
| --- | --- | --- |
| O=C(CCl)Nc1ccc(Sc2ccc(NC(=O)CCl)cc2)cc1 | 2.51 µM (active) |  |
| C[C@H]1CN=C2N(CCNC(=O)CCC3CCCCC3)[C@H](Cc3ccc(O)cc3)CN21 | 11.2 µM (active) |  |
| CC(=O)c1ccccc1OCC(O)CN1CCN(C(c2ccccc2)c2ccccc2)CC1 (stereo not given) | 2.24 µM (active) |  |
| Cc1ccc(Nc2cc(C)nc3ccc(C)cc23)cc1 | 10 µM (active) |  |
| O=C(/C(=C/c1ccc(Cl)cc1)c1nc2ccccc2[nH]1)c1ccccc1 | 1.41 µM (active) |  |
| Cc1ccc(NC(=O)CN2C(=O)S/C(=C\c3ccccn3)C2=O)cc1C |  | -1.34% (inactive) |
| CN(C)c1ccc(CN(C(=O)c2ccccc2Br)C2CCS(=O)(=O)C2)cc1 (stereo not given) | 14.1 µM (active) |  |
| Cc1ccc2c(c1)cc(C(=O)NCc1ccccc1)n2C |  | -7.89% (inactive) |
| Fc1ccc2cnc(-c3ccccc3)c(-c3ccc(C(F)(F)F)cc3)c2c1 | 15.8 µM (active) |  |
| O=C(Nc1ccc(F)cc1F)c1ccc2c(c1)[nH]c(=O)n2Cc1ccc(F)cc1 | 12.6 µM (active) |  |
| CCN1C(=O)[C@@H]2Cc3c([nH]c4ccccc34)C(c3ccc(OC)cc3)N2C1=S (stereo not given in full) | 15.8 µM (active) |  |
| O=C(/C=C/c1ccccc1O)c1ccco1 |  | -8.48% (inactive) |
| COC(=O)c1ccc(Sc2nnnn2-c2ccccc2)c([N+](=O)[O-])c1 | 11.2 µM (active) |  |
| CCN(CC)CCNC(=O)c1ccc(NC(=O)c2ccccc2-c2ccc(C(F)(F)F)cc2)cc1 | 12.6 µM (active) |  |
| O=S(=O)(Nc1cccc2ncccc12)c1cccs1 | 4.47 µM (active) |  |
| Cn1nc([N+](=O)[O-])nc1Sc1nnc(-c2ccccc2)o1 | 11.2 µM (active) |  |
| Cc1noc(C)c1C(=O)Nc1nc(-c2ccc(F)cc2)cs1 |  | 12.2% (inactive) |
| COc1cc(-c2ccc(Nc3ccccc3C(=O)O)c(OC)c2)ccc1Nc1ccccc1C(=O)O | 12.6 µM (active) |  |
| COc1cc(/C=C2\COC/C(=C\c3cc(OC)c(OC)c(OC)c3)C2=O)cc(OC)c1OC | 2.82 µM (active) |  |
| CC(C)NC(=O)c1onc(CSc2cccc(F)c2)c1C(=O)O |  | -9.89% (inactive) |
| Cc1ccccc1C(=O)Nc1ccc2c(c1)CCCN2C(=O)c1cccs1 | 12.6 µM (active) |  |
| Cc1ccccc1NC1=NCC(c2ccc([N+](=O)[O-])cc2)S1 (stereo not given) | 11.2 µM (active) |  |
| COc1cccc(NC(=O)C2CCN(S(=O)(=O)c3ccc4[nH]c(=O)oc4c3)CC2)c1 |  | -27.8% (inactive) |
| COC(=O)[C@@H]1C[C@]2(OC(=O)c3ccccc3)C=CC(=O)C[C@@H]2N1C(=O)OCc1ccccc1 | 14.1 µM (active) |  |

| SMILES | Potency | activity change, negative = inhibition |
| --- | --- | --- |
| COc1ccc2c(c1OC)C(=O)N1N=C(c3ccccc3)CC21 (stereo not given) | 5.01 µM (active) |  |
| OC1C2(Cc3ccccc3)CN3CCN(C2)CC1(Cc1ccccc1)C3 (stereo not given) | 2 µM (active) |  |
| C=CCNC(=O)c1onc(CSc2ccc(Cl)cc2)c1C(=O)O |  | 11.2% (inactive) |
| Cc1cccc(-n2ncc3c2CCCC3NC(=O)C2=CC(=O)CC(C)(C)O2)c1C (stereo not given) | 15.8 µM (active) |  |
| CCOC(=O)C1CCCN(Cc2ccc(OCc3ccccc3)c(OC)c2)C1 (stereo not given) | 14.1 µM (active) |  |
| Cc1cccc(C)c1NC(=O)CCCSc1nnc(-c2ccc(F)cc2)n1-c1ccccc1 | 15.8 µM (active) |  |
| O=C(Cn1c(=O)sc2ccccc21)Nc1nc2c(s1)CCCC2 |  | 10% (inactive) |
| C=CCc1cccc(CNc2ccc(Br)cc2)c1O | 3.98 µM (active) |  |
| O=C(CCl)Nc1c2c(nn1-c1ccccc1)CSC2 | 2.51 µM (active) |  |
| COc1ccc(/C=C2\CN(Cc3ccccc3)C/C(=C\c3ccc(OC)c(O)c3)C2=O)cc1O | 0.891 µM (active) |  |
| COc1ccc(Nc2cc(Cl)ccc2C(=O)O)cn1 |  | -43.1% (inactive) |
| COc1ccc(NC(=O)CN(c2ccc(F)cc2)S(=O)(=O)c2ccccc2)c(OC)c1 | 15.8 µM (active) |  |
| CCCc1c(NC(=O)Nc2ccc(F)cc2)cnn1-c1ccccc1 | 15.8 µM (active) |  |
| O=C(COc1cc2oc(=O)c3c(c2cc1Cl)CCC3)NCC(O)c1ccccc1 (stereo not given) | 11.2 µM (active) |  |
| O=C(c1ccc(Cl)cc1)C(CN1CCCC1)c1ccccc1 (stereo not given) | 10 µM (active) |  |
| Cc1c(C(c2ccc(Br)cc2)c2c(C)n(C)n(-c3ccccc3)c2=O)c(=O)n(-c2ccccc2)n1C | 12.6 µM (active) |  |
| COc1ccc(Cn2c(-c3ccc(Br)cc3)c[n+]3ccccc23)cc1 | 1.26 µM (active) |  |
| N#C/C(=C\C=C\c1ccccc1[N+](=O)[O-])C(=O)NC1CCCCC1 | 4.47 µM (active) |  |
| CCOC(=O)c1c(C)c(-c2ccccc2)n(CC(=O)NCCCN(CC)CC)c1C | 12.6 µM (active) |  |
| O=C(c1cccs1)N1N=C(c2ccccc2)CC1c1ccccc1O (stereo not given) | 3.55 µM (active) |  |
| O=S(=O)(c1ccc(F)cc1)N1CCN(c2nc(-c3ccc(F)cc3)cs2)CC1 | 14.1 µM (active) |  |
| O=C(Nc1ccc(C2=NCCN2)cc1)c1ccc(C(=O)Nc2ccc(C3=NCCN3)cc2)c(Cl)c1 | 0.891 µM (active) |  |
| COC(=O)c1c(-n2c(C)cc(C=O)c2C)sc2c1CCCC2 | 14.1 µM (active) |  |
| COc1ccc2cc3cc(C(=O)Nc4ccc5c(c4)OCO5)oc3nc2c1 | 5.01 µM (active) |  |

| SMILES | Potency | activity change, negative = inhibition |
| --- | --- | --- |
| COc1ccc(OC)c(NC(=O)c2nc(S(=O)(=O)Cc3ccccc3)ncc2Cl)c1 |  | -17.6% (inactive) |
| C=CCn1c(SCc2cc(=O)n3cc(C)ccc3n2)nnc1-c1ccc(F)cc1 | 14.1 µM (active) |  |
| COc1ccccc1CNC(=O)CN1C(=O)NC(c2ccccc2)(c2ccc(C)c(C)c2)C1=O (stereo not given) | 12.6 µM (active) |  |
| Cc1ccc(N/N=C/c2ccncc2)cc1 |  | -6.56% (inactive) |
| CC(C)NC(=O)NC(=O)COC(=O)c1ccccc1Oc1ccccc1 |  | -39.6% (inactive) |
| C=CCNC(=O)c1onc(CSc2ccc(C)c(C)c2)c1C(=O)O |  | -3.94% (inactive) |
| O=C1c2cc(F)ccc2-n2c1nc1ccccc1c2=O | 0.178 µM (active) |  |
| CN(Cc1ccccc1Cl)C(=O)C1CCC(=O)N(CCc2cccc(F)c2)C1 (stereo not given) | 11.2 µM (active) |  |
| Clc1cccc(OCCCCCN2CCOCC2)c1 |  | -3.47% (inactive) |
| COc1ccc(S(=O)(=O)NCc2ccco2)cc1-c1nnc2c3ccccc3c(C)nn12 | 11.2 µM (active) |  |
| COc1cccc2sc(Nc3nnc(-c4ccc(F)cc4)o3)nc12 | 7.08 µM (active) |  |
| COc1ccc2c(c1OC)C(=O)OC2Nc1nc(-c2ccccc2)cs1 (stereo not given) | 10 µM (active) |  |
| CCCCCCCNC(=O)C1(CC2CC(c3ccc(Cl)cc3)=NO2)CCN(C(=O)Cc2ccc(F)cc2)CC1 (stereo not given) | 11.2 µM (active) |  |
| C#CCn1c(S(=O)(=O)Cc2ccc(C)cc2)nc(-c2ccccc2)c1-c1ccccc1 | 12.6 µM (active) |  |
| CC(C)(C)OC(=O)NCCCCCNC(=O)c1[nH]cnc1C(=O)Nc1nccs1 | 10 µM (active) |  |
| N#CC(C#N)=C1C=CC=CN1/C(=C\c1ccco1)C(=O)c1ccc(Cl)cc1 | 14.1 µM (active) |  |
| CCc1ccc(-c2nc3ccc(Br)cc3c(C(=O)O)c2C)s1 |  | -27.6% (inactive) |
| CN(C)c1cc[n+](Cc2c(Cl)cccc2Cl)cc1 | 2.24 µM (active) |  |
| CC(C)(C)C1C/C(=C/c2ccccn2)C(=O)/C(=C/c2ccccn2)C1 (stereo not given) | 0.316 µM (active) |  |
| O=C(CSc1nc2c(sc3ccccc32)c(=O)n1-c1ccccc1)NCc1ccco1 | 11.2 µM (active) |  |
| COc1ccc(CN(C(=O)/C=C/C(=O)c2ccc(OC)cc2O)C(C(=O)NC2CCCCC2)c2ccncc2)cc1 (stereo not given) | 7.94 µM (active) |  |
| CCN(C(=O)c1cc2c(=O)n3ccccc3nc2n1CCCOC)C1CCCCC1 | 12.6 µM (active) |  |
| O=C(CCN1C(=O)S/C(=C\c2ccccc2)C1=O)NC1CCS(=O)(=O)C1 (stereo not given) |  | -29.3% (inactive) |
| Nc1ccc(-c2c3ccc(=O)cc-3oc3cc(O)ccc23)c(C(=O)O)c1 |  | 3.65% (inactive) |

| SMILES | Potency | activity change, negative = inhibition |
| --- | --- | --- |
| Cc1cc(C(=O)NC2CCCc3c2cnn3-c2cccc(C)c2C)no1 (stereo not given) |  | -9.26% (inactive) |
| COC(=O)C1C(=O)C2=C(CC1C)NC(C)=C(C(=O)OCCOc1ccccc1)C2c1ccc(C)o1 (stereo not given) | 14.1 µM (active) |  |
| Cc1ccccc1-c1nnc(NC(=O)c2ccc(N3C(=O)CCC3=O)cc2)s1 | 14.1 µM (active) |  |
| COc1ccccc1-n1c(=S)[nH]c2c(sc(=S)n2-c2ccc(C)cc2C)c1=O | 3.16 µM (active) |  |
| CNC(=S)N(CCc1c(C)[nH]c2ccc(Cl)cc12)Cc1cccnc1 | 14.1 µM (active) |  |
| COc1ccccc1N1CCN(C2CCCN(Cc3ccc(Cl)cc3)C2)CC1 (stereo not given) | 6.31 µM (active) |  |
| COCCN(C(=S)Nc1ccc(OC)c(Cl)c1)C1CCN(C(C)C)CC1 | 14.1 µM (active) |  |
| N#CCCn1nc(-c2ccc(Cl)cc2)cc1Nc1ccccc1NC(=O)C(F)(F)F |  | -22.3% (inactive) |
| CCOC(=O)C1=C(C)NC(C)=C(C(=O)OCC)C1c1cc(N)ccc1OC(F)F | 5.62 µM (active) |  |
| Cc1ccc(S(=O)(=O)Nc2cccc3cccnc23)c([N+](=O)[O-])c1 | 5.01 µM (active) |  |
| CCOc1ccc(-c2cc(C(=O)O)c3ccccc3n2)c(OCC)c1 |  | -18.3% (inactive) |
| Cc1ccc(NC(=O)c2cc(S(=O)(=O)N3CCc4ccccc43)cn2C)cc1 | 11.2 µM (active) |  |
| CCN1CCCC1CNC(=O)CS(=O)(=O)Cc1nc(-c2ccccc2C)oc1C (stereo not given) | 11.2 µM (active) |  |
| CCOC(=O)C(CC)(CC)C(=O)/C=C/c1ccc(Br)cc1 | 10 µM (active) |  |
| COCCNCC(=O)NC12CC3CC(CC(C3)C1)C2 |  | 7.82% (inactive) |
| O=C(Nc1nnc(SCc2ccc(F)cc2)s1)c1ccccn1 | 3.55 µM (active) |  |
| CCOC(=O)c1cc(-c2ccc(C)cc2)n(CCC(=O)NCCN(C)C)c1C | 11.2 µM (active) |  |
| O=C(Oc1nsnc1N1CCCCC1)N1CCOCC1 | 12.6 µM (active) |  |
| OC1(c2cccs2)CN(c2ccc(Br)cc2)C2=[N+]1CCCS2 (stereo not given) | 12.6 µM (active) |  |
| Cc1c(CCO)sc[n+]1CC(=O)OCCC12CC3CC(CC(C3)C1)C2 | 8.91 µM (active) |  |
| Cn1c(/C=C/c2ccc(Cl)cc2)c([N+](=O)[O-])c(=O)n(C)c1=O | 7.94 µM (active) |  |
| N#CCc1nc(C(c2ccccc2)c2ccccc2)no1 | 7.94 µM (active) |  |
| CCOc1ccc(NC(=O)C[n+]2ccc(N(C)C)cc2)cc1 | 2.51 µM (active) |  |
